This note sets out measurements from PubChem BioAssay (NCI).

Among the test systems are NCI-H23 lung; NCI-H226 lung; NCI-H322M lung; HOP-62 NSCLC; NCI-H460 lung; HOP-92 NSCLC; NCI-H522 lung; A549/ATCC NSCLC; 786-0 renal; COLO 205 colon; DU-145 prostate; K-562 leukemia; MALME-3M melanoma; MDA-MB-231 breast; RXF 393 renal; SF-268 CNS; SF-295 CNS; SF-539 CNS; UACC-257 melanoma; M14 melanoma.
Test in all cases: NCI-60 one-dose screen, 48 h (100 = growth as untreated, 0 = no growth, -100 = all killed)
Holding throughout (conditions): 10 µM unless noted

About 83,000 compounds went through this panel and 20% of them were active in at least one assay; those are over-represented in the sample as a whole.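 Negative percent growth values reflect cell death: -40 means 40% of the cells present at the start died, and -100 means all died.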 Values without a mark were called inactive. Active and inactive are the calls of the source. Rule for the calls: active = growth percent below 10; inactive = the rest.

In the case of `CCCCNc1ccc2c3c(cccc13)C(=O)N(NCC(O)COc1ccc3c(C)cc(=O)oc3c1)C2=O` (configuration not stated), the growth was 87.4% in the test on NCI-H23 lung; 87.5% in the test with NCI-H226 lung; 91% in the test with NCI-H322M lung; 97% in the test with HOP-62 NSCLC; 92.6% in the test with NCI-H460 lung; 78.2% in the test on HOP-92 NSCLC. Moreover, the growth in the test with NCI-H522 lung is 83.2%; in the test on A549/ATCC NSCLC it was 87%; with 786-0 renal, 101%; in the test on COLO 205 colon, 92.2%; in the test with DU-145 prostate, 89.2%; in the test with K-562 leukemia, 75.8%. Besides, the growth in the test on MALME-3M melanoma is 110%; in the test on MDA-MB-231 breast, 81.4%; with RXF 393 renal, 91.6%; with SF-268 CNS, 79.6%; with SF-295 CNS, 95.5%; with SF-539 CNS it was 91.8%. The growth was 106% in the test on UACC-257 melanoma and 90.6% in the test on M14 melanoma.
On to `O=C(CSc1nnc(-c2ccc(-c3nc4ccc(Cl)cc4[nH]3)cc2)o1)Nc1ccc(Cl)cc1`, for which the growth in the test on NCI-H23 lung was -11.9% (active); in the test on NCI-H226 lung it was -38.2% (active); in the test with NCI-H322M lung it was 32.9%; with HOP-62 NSCLC, -13.6% (active); in the test on NCI-H460 lung, -75.8% (active); in the test with HOP-92 NSCLC, 14.7%. The growth was -1.21% (active) in the test with NCI-H522 lung; -39.5% (active) with 786-0 renal; 45.3% in the test with COLO 205 colon; 6.16% (active) in the test with DU-145 prostate; 11.2% with K-562 leukemia; -23.8% (active) in the test on MALME-3M melanoma. The growth is -51.5% (active) in the test on MDA-MB-231 breast; -49% (active) in the test on RXF 393 renal; 8.68% (active) in the test with SF-268 CNS; 27.6% in the test on SF-295 CNS; -95.3% (active) in the test on SF-539 CNS; 3.38% (active) in the test with UACC-257 melanoma. The growth with M14 melanoma is 1.01% (active).
On to `CC(=O)C[n+]1cccc2c3ccccc3ccc21`, for which the growth in the test on NCI-H23 lung was 85.4%; in the test on NCI-H226 lung, 97%; in the test with NCI-H322M lung it was 89.7%; with HOP-62 NSCLC, 109%; in the test on NCI-H460 lung, 82.4%; in the test with HOP-92 NSCLC it was 85.2%. Besides, the growth with NCI-H522 lung was 82.7%; with A549/ATCC NSCLC, 56.9%; with 786-0 renal it was 94.8%; in the test with COLO 205 colon, 70.5%; with DU-145 prostate it was 105%; in the test with K-562 leukemia, 69%. For the same molecule, the growth in the test on MALME-3M melanoma was 63.5%; in the test on MDA-MB-231 breast it was 85.7%; with RXF 393 renal, 46.3%; in the test on SF-268 CNS, 66.5%; in the test with SF-295 CNS, 93.9%; in the test with SF-539 CNS it was 89.6%. In addition, the growth in the test on UACC-257 melanoma is 48.8%; in the test on M14 melanoma, 98.7%.
`Cc1ccc(C2CC(c3ccc(S(=O)(=O)NCCNc4nc(N(C)C)nc(N5CCOCC5)n4)cc3)=Nc3c(N)nc(N)nc3N2)cc1` (configuration not stated): the growth was 72% in the test on NCI-H23 lung; 63.8% in the test on NCI-H226 lung; 77.3% in the test on NCI-H322M lung; 63.9% in the test on HOP-62 NSCLC; 53.6% with NCI-H460 lung; -9.13% (active) in the test on HOP-92 NSCLC. Besides, the growth is 80.1% in the test on NCI-H522 lung; 62.2% with A549/ATCC NSCLC; 32.8% in the test on 786-0 renal; 72.3% in the test with COLO 205 colon; 66% in the test on DU-145 prostate; 22.8% in the test with K-562 leukemia. For the same molecule, the growth was 57.3% in the test on MALME-3M melanoma; 31% with MDA-MB-231 breast; 10.6% in the test on RXF 393 renal; 45.2% in the test with SF-268 CNS; 32.7% with SF-295 CNS; 43.8% in the test on SF-539 CNS. The growth in the test with UACC-257 melanoma is 72.6%; with M14 melanoma it was 44.7%.
`CC(C)C[C@H](NC(=O)[C@@H]1CCCCCCCCCCC(=O)N[C@@H](CC(=O)N2CCC[C@@H]2C2CCCC2)C(=O)N1)B(O)O`: the growth with NCI-H23 lung is -83.3% (active); in the test on NCI-H226 lung it was -33.3% (active); in the test on NCI-H322M lung, -59.8% (active); in the test on HOP-62 NSCLC, -14.7% (active); in the test with NCI-H460 lung it was 0.61% (active); in the test with HOP-92 NSCLC it was -63.2% (active). Further, the growth was -49.1% (active) in the test on NCI-H522 lung; -43.8% (active) in the test on 786-0 renal; -64.6% (active) with COLO 205 colon; 6.72% (active) in the test on DU-145 prostate; 0.735% (active) with K-562 leukemia; -75.1% (active) with MALME-3M melanoma. For the same molecule, the growth was -72.4% (active) in the test on MDA-MB-231 breast; -84.8% (active) in the test on RXF 393 renal; 4.67% (active) in the test on SF-268 CNS; -93.4% (active) in the test with SF-295 CNS; -44.8% (active) with SF-539 CNS; -31% (active) in the test on UACC-257 melanoma. For the same molecule, the growth in the test on M14 melanoma is -48.2% (active).
Regarding `C/C(=N/O)c1ccc(NC(=O)CSc2nnc(-c3ccc(-c4nc5ccc(Cl)cc5[nH]4)cc3)o2)cc1`, the growth is -59.5% (active) in the test on NCI-H23 lung; -39% (active) in the test with NCI-H226 lung; 3.18% (active) in the test on NCI-H322M lung; -82% (active) in the test on HOP-62 NSCLC; -100% (active) with NCI-H460 lung; -53.4% (active) in the test with HOP-92 NSCLC. Further, the growth was -48.6% (active) with NCI-H522 lung; -13.3% (active) in the test on A549/ATCC NSCLC; -66.1% (active) in the test on 786-0 renal; 50.3% in the test with COLO 205 colon; -13.6% (active) in the test on DU-145 prostate; 14.9% with K-562 leukemia. For the same molecule, the growth in the test on MALME-3M melanoma was -80.8% (active); in the test on MDA-MB-231 breast it was -96.5% (active); in the test on RXF 393 renal, -71.5% (active); in the test with SF-268 CNS, 17.6%; with SF-295 CNS, -16.4% (active); with SF-539 CNS, -100% (active). Moreover, the results for the growth with UACC-257 melanoma and in the test on M14 melanoma were -36.9% (active) and -62.7% (active), respectively.
Consider `CC1CCc2c(sc3nc(SCC(=O)c4cccc(Br)c4)n(-c4ccccc4)c(=O)c23)C1` (configuration not stated), for which the growth in the test with NCI-H23 lung is 11.3%; in the test with NCI-H226 lung, 19.7%; with NCI-H322M lung, 74.5%; with HOP-62 NSCLC it was 39.9%; with NCI-H460 lung, 55%; in the test on HOP-92 NSCLC it was 44%. Moreover, the growth in the test on NCI-H522 lung is 40.3%; in the test with 786-0 renal it was 18.8%; in the test on COLO 205 colon, 25.3%; in the test on DU-145 prostate it was 20.3%; in the test on K-562 leukemia, 43.3%; with MALME-3M melanoma, 97.5%. Besides, the growth in the test on MDA-MB-231 breast was 32.3%; in the test on RXF 393 renal, 90.9%; in the test on SF-268 CNS, 64.9%; in the test on SF-295 CNS, 47.2%; in the test on SF-539 CNS, 18.3%; with UACC-257 melanoma, 91.1%. Besides, in the test on M14 melanoma, the growth was 55.4%.
